Assay outcomes (PubChem)
BH1578 lux ind – inducers of Vibrio cholerae quorum light production without autoinducers; AID 588436; activation, % at 18.7 µM; hit rate 0.16% among 350,000; V. cholerae BH1578 lux reporter, luminescence, 6 h; in the data active = activation mostly above about 9.7%, no sharp cut-off
MazF activator – increases E. coli MazEF RNase cleavage of RNA | P0AE70 | FAM/BHQ RNA-DNA oligo cleavage fluorescence, 5 h | activation, % at 20 µM | hit rate 0.32% among 350,000 | AID 504720; in the data active = activation above about 50%
Target sequence (P0AE70 whole entry, looked up): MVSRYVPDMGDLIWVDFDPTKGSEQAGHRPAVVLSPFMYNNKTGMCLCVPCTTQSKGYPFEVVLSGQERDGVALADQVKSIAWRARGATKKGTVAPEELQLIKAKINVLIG
VHR inh abs – inhibitors of human VHR1 phosphatase (DUSP3); P51452; AID 1654; hit rate 0.52% among 290,000; recombinant VHR phosphatase, pNPP absorbance; inhibition, % at 13.3 µM; in the data active = inhibition above about 50%
Target sequence (P51452 whole entry, looked up): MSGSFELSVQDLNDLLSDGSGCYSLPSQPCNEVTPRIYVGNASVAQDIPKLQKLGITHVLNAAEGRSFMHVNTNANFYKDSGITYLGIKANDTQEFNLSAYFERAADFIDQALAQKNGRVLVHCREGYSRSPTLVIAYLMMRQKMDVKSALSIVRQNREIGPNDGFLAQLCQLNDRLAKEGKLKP
Y pestis TopoI – inhibitors of Yersinia pestis topoisomerase I. hit rate 0.064% among 360,000. Y. pestis Topo-I cleavage product accumulation, plate reader. activity, % at 10 µM; in the data active = activity above about 50%, passing the limit was not always enough
CCHF vOTU inh-1 – CCHFV vOTU protease inhibition. Pep-AMC fluorescence. inhibition, % at 11.5 µM. hit rate 0.55% among 370,000. AID 651958; note: 0% = vehicle wells with enzyme and 100% = no enzyme wells
PrPC TRFRET – reduces human prion protein on the cell surface; P04156; cell surface PrPC, TR-FRET read-out; inhibition, % at 13.8 µM; hit rate 0.43% among 370,000; in the data active = inhibition above about 24%; note: 0% = median of the test wells and 100% = reference compound wells
CCHF vOTU inh-2 – confirmation of CCHF virus vOTU protease inhibitors. shares compounds with CCHF vOTU inh-1. Recombinant CCHFV vOTU, Pep-AMC fluorescence. inhibition, % at 11.5 µM. hit rate 17% among 1,900
* hit, by the source's call; i = inactive; nt = not tested or not shown. Shown are actives, neighbours in structure and some others; about 1.8% of the full set was active somewhere. Cut-off read from the data, not from the text of the source, unless noted: active = inhibition above about 30%; inactive = the rest.

SMILES	BH1578 lux ind	MazF activator	VHR inh abs	Y pestis TopoI	CCHF vOTU inh-1	PrPC TRFRET	CCHF vOTU inh-2
CCCN(CC(=O)Nc1ccccc1OC)C(=O)c1ccc2[nH]c3c(c2c1)CC(C)CC3 (centres undefined)	2	4	nt	-4	38*	4	10
CCCC(=O)C1=C(O)C(C(=O)OC)C(C)(C)CC1=Nc1ccc(N)cc1 (centres undefined)	-2	13	34	-12	20	-2	nt
Cc1cccn2c(=O)c3cc(C(=O)NCCc4ccccc4)c(=N)n(Cc4ccco4)c3nc12	i	6	5	3	-7	-12	nt
Cc1ccc(-c2ccccc2NC(=O)CCl)o1	i	1	6	-7	8	-2	nt
O=C1C2C3C=CC(c4ccccc4)(C2C(=O)N1c1cccc(Cl)c1)C1C(=O)N(c2cccc(Cl)c2)C(=O)C31 (centres undefined)	4	-6	26	2	38*	-10	-13
CC(CC(=O)OCC(=O)NCc1ccc(Cl)cc1)c1ccccc1 (centres undefined)	i	0	nt	29	33*	4	-10
O=C(O)c1cccc(NC2=C(n3nnc4ccccc43)C(=O)c3ccccc3C2=O)c1	-2	1	-12	-1	79*	-46	85*
CC(C)(C)C(=O)[C@@H]1[C@@H]2C(=O)N(c3ccc4c(c3)OCCO4)C(=O)[C@@H]2C2c3ccccc3C=CN21 (some centres undefined)	0	11	17	-13	54*	0	-7
CCN1C(=O)[C@H]2[C@@H](c3ccc(-c4cccc(Cl)c4)c(OC)c3)N3CCC[C@@]3(C(=O)OC)[C@H]2C1=O	0	-13	nt	9	-10	5	nt
COc1cccc(C(=O)Nc2ccc(C(=O)NCC3COc4ccccc4O3)cc2)c1 (centres undefined)	nt	nt	nt	nt	2	-5	nt
CC(SCc1ccccc1)C(=O)Nc1ccccc1Br (centres undefined)	1	-2	22	8	-1	-3	nt
CC(C)(C)c1ccc(-c2nnc(SCC(=O)Nc3ccc(S(=O)(=O)Nc4nccs4)cc3)n2Cc2ccco2)cc1	nt	nt	nt	nt	15	0	nt
O=C(c1ccccc1)N1CCN(C2CCCCC2)CC1	i	4	-16	4	-7	-4	nt
CCOc1ccc(S(=O)(=O)Nc2nc3ccccc3nc2-n2ccc(=NC(=O)c3cccs3)cc2)cc1	i	30	-2	46	-14	15	nt
Cc1ccc(C(=O)Nc2ccccc2)cc1S(=O)(=O)N1CCN(C)CC1	0	2	9	-3	-6	-2	nt
CC(C)(C)c1cc[n+](C2=C([O-])c3ccccc3C(=O)/C2=N\S(=O)(=O)c2cccs2)cc1	i	6	17	2	77*	-54	70*
O=C(c1ccc(S(=O)(=O)c2ccccc2)cc1)N1CCc2ccccc2C1	i	-10	-2	30	35*	-1	-17
Cc1ccc([N+](=O)[O-])cc1N(CC(=O)Nc1ccc(S(=O)(=O)Nc2cccc(C(F)(F)F)c2)cc1)S(C)(=O)=O	0	-15	4	-3	30*	24	-9
COc1cc(/C=C/c2ccc3c(Br)cc(Br)c(O)c3n2)ccc1O	-1	-5	27	4	35*	-12	-17
O=[N+]([O-])c1cccc(NCCCN2CCC(C(O)(c3ccccc3)c3ccccc3)CC2)c1	nt	nt	nt	nt	2	-24	nt
COc1ccccc1Nc1cc2cc(Br)ccc2c(=O)[nH]1	i	9	nt	-2	109*	1	93*
O=C(O)CC1S/C(=N/N=C/c2ccc(-c3ccccc3[N+](=O)[O-])o2)NC1=O (centres undefined)	i	12	9	-2	36*	-4	8
COc1ccc(NC(=S)NNc2ccc(S(=O)(=O)Nc3ccccc3C(=O)O)cc2[N+](=O)[O-])cc1	0	-6	25	3	33*	-31	16
O=C(c1cc2c(s1)CCCC2)N1CCN(Cc2ccc3c(c2)OCO3)CC1	1	2	8	-2	11	-4	nt
CCN(CC(=O)NCc1ccc(Cl)cc1)C(=O)c1ccc(C#N)cc1	-1	-1	17	-5	-15	-2	nt
SMILES	BH1578 lux ind	MazF activator	VHR inh abs	Y pestis TopoI	CCHF vOTU inh-1	PrPC TRFRET	CCHF vOTU inh-2
O=c1[nH]ncc(N/N=C\c2ccncc2)c1Cl	1	3	22	-5	34*	-12	-1
Cc1ccc(S(=O)(=O)/N=C2/NC(=O)/C(=C/c3ccc(Br)o3)S2)cc1	-3	-4	-16	-2	36*	5	11
O=C(Nc1ccc(Cl)c(Cl)c1)c1ccc(Cn2cc(Cl)cn2)cc1	i	28	-21	-10	17	6	nt
O=S(=O)(Nc1cccc(-c2ccc(N3CCCCCC3)nn2)c1)c1ccc(F)cc1	0	18	21	30	19	10	nt
CCCCn1c(NS(=O)(=O)c2ccc(C)cc2)c(C(=O)OCC)c2nc3ccccc3nc21	0	-3	-14	4	95*	4	-98
Brc1ccc(-c2nn3c(-c4ccccc4)nnc3s2)cc1	nt	nt	nt	nt	-3	1	nt
COc1cc(NCCCNC(C)C)c2nccc(C)c2c1	1	2	nt	-13	57*	-48	29
COc1cc(CNc2ncnc3c2ncn3[C@H]2CN(Cc3cccc(C(F)(F)F)c3)C[C@@H](CO)O2)cc(OC)c1OC	-1	nt	nt	18	31*	-2	-9
CCN1C(=O)/C(=C\N2CCCCCC2)SC1=S	i	-2	20	6	15	-13	nt
C=CCC[C@H](Cc1ccc(F)cc1)C(=O)OC[C@@H](Cc1c[nH]c2ccccc12)NC(=O)[C@H](CC=C)CC(=O)N(CCO)Cc1ccccc1	0	-5	nt	-2	35*	6	7
Fc1cccc(Cc2c(-c3ccco3)nc3c(Cl)cc(C(F)(F)F)cn23)c1	nt	nt	nt	nt	31*	5	-4
N#CCC(=O)Nc1ccc(C(=O)OCC(=O)C23CC4CC(CC(C4)C2)C3)cc1	-1	-16	nt	-6	3	-3	nt
Nc1nonc1-n1nnc(C(=O)N/N=C/c2ccccc2Cl)c1CN1CCOCC1	-5	12	-20	7	10	4	nt
O=C(CCCN1C(=O)/C(=C/c2ccccc2)SC1=S)Nc1ccc(C(=O)O)c(O)c1	0	9	19	9	30*	-11	5
COC(=O)Nc1ccc(S(=O)(=O)N2CCC(C)CC2)cc1	0	11	16	-7	-9	-2	nt
Cc1ccc(Cc2ccccc2C(=O)O)cc1	nt	9	nt	-10	-7	5	nt
CN(C1=C(NC(=O)c2ccccc2)C(=O)c2ccccc2C1=O)C1CCS(=O)(=O)C1 (centres undefined)	0	nt	-8	2	89*	-46	78*
Cc1nnc(N/N=C/c2cccc(C(F)(F)F)c2)n1N	i	5	20	-3	105*	-1	-15
CCOC(=O)CC1(C)Oc2ccccc2N1S(=O)(=O)c1ccc(C)cc1 (centres undefined)	nt	nt	nt	nt	30*	13	-23
